SMILES strings stand for the structures. Results filed as inconclusive are left out. A structure can be active in one record and inactive in another. Values without a mark were called inactive. Active and inactive are the calls of the source. The call rests on the fitted dose curve; in most records, active means well fitted cell-killing curve with a large enough effect in the repeat runs; inconclusive means weak or mixed curves, or effect the other way; inactive means flat fitted curve, though single readings scatter.

Experimental findings from PubChem BioAssay (Tox21) are described below.
On the % scale 0 is the no-effect control and ±100 the full control effect; potency means the concentration at half of the fitted maximal effect.

This experiment is described as follows: cAMP Responsive Elements (CRE) small molecule agonists, cell-based qHTS assay: qHTS cell viability counter screen (AID 2060914). Further: nearly all actives have a fitted effect of over 50% in size. The following applies: CRE-bla HEK293T viability, CellTiter-Glo luminescence, 5 h; series mostly up to 92.4 µM; activity change, negative = cytotoxicity: at the top concentration. Put shortly:
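HEK 293T CRE-bla; DMEM + 10% dialyzed FBS, 25 mM HEPES; 18 h pre-incubation; compound 3 h, 37 °C/5% CO2; CellTiter-Glo added after reporter read; luminescence after 30 min RT.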
A general note: Quantitative high-throughput screening tests each substance at several concentrations.
As to `C/C=C/CO`, the “activity change, negative = cytotoxicity” value is 5.19%.

As for `CC(=O)N(O)CCCCCNC(=O)CCC(=O)N(O)CCCCCNC(=O)CCC(=O)N(O)CCCCCN`, the “activity change, negative = cytotoxicity” value is -7.84% [at 42.5 µM].

In the case of `CCC(C)(O)CCCC(C)C` (configuration not stated), the Potency result was “inactive”.

Consider `O=[Se](O)O`, for which the activity change, negative = cytotoxicity is 25.7% [at 18.9 µM] and the Potency is 15.4 µM (active). As to `OB(O)O`, the Potency result was “inactive”.

Consider `CCCCCCCC`, for which the “activity change, negative = cytotoxicity” value is 11.1%. Regarding `COC(=O)[C@@H]1CC2=CC(=O)CC[C@]2(C)[C@@]23O[C@@H]2C[C@@]2(C)[C@@H](CC[C@@]24CCC(=O)O4)[C@H]13`, the “activity change, negative = cytotoxicity” value was -2.1% [at 42.5 µM].

For the molecule `CC/C=C\CCCCCO`, the “activity change, negative = cytotoxicity” value was -0.0168%. Still for that read-out and setting: the same measure for `O=[N+]([O-])c1ccccc1Nc1ccccc1`: -6.09%.

Regarding `Nc1nc2ccc([N+](=O)[O-])cc2s1`, the “activity change, negative = cytotoxicity” value was -0.819%. Regarding `CCc1cccc2c(CCO)c[nH]c12`, the “activity change, negative = cytotoxicity” value is 8.36% [at 42.5 µM]. As to `CCC1(C)CC(=O)NC1=O` (configuration not stated), the “activity change, negative = cytotoxicity” value is -2.61% [at 42.5 µM]. Same read-out and setting: under `O=Cc1ccc(F)cc1` stands 1.34%.

As for `Cc1c(N)cccc1N`, the “activity change, negative = cytotoxicity” value is 5.54%.

For `CC(=O)OC(C)C`, the Potency result is “inactive”.

`CN1CCN(C2=Nc3ccccc3Sc3ccc(Cl)cc32)CC1`: the “activity change, negative = cytotoxicity” value was -3.77% [at 42.5 µM].
